Shown are actives, neighbours in structure and some others; about 4% of the full set was active somewhere.
CF NFkB inh: cystic fibrosis NF-kB activation inhibition; actives 0.86% (n = 360,000); inhibition, % at 5 µM; KKLEB NF-kB-GFP reporter, PAF-induced, GFP fluorescence overnight;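 active = at least 50% inhibition at 5 µM, scaled per plate between neutral and stimulator controls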;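 note: PAF is a Pseudomonas aeruginosa culture filtrate used as stimulus; plate controls were PAF-stimulated DMSO wells for no effect and unstimulated DMSO wells for full effect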
HIF-2a inh: blocks HIF-2a reporter activity. 786-0 RCC cells HIF-2a reporter, luciferase luminescence, overnight. inhibition, % at 18.8 µM. actives 0.72% (n = 360,000);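 active = inhibition of the luminescence signal of 40% or more relative to plate controls, in a single-dose primary screen at 18.75 µM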
TROY NFkB inh: blocks TROY-dependent signaling in reporter cells. Q293 LMP1-TROYcd NF-kB luciferase reporter, 4 h. inhibition, % at 10 µM. actives 0.98% (n = 360,000). AID 1347056;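 active = compounds whose plate-normalised and pattern-corrected inhibition of the luciferase reporter signal at the single screening dose is 50% or more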
Peg3 promoter: reduces Peg3 promoter-driven luciferase expression in HeLa; actives 1.7% (n = 360,000); inhibition, % at 20 µM; HeLa PEG-Prom luciferase reporter, luminescence, overnight;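 active = inhibition of at least 50% at 20 µM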
KKLEB tox: counter-screen for CF NF-kB inhibitors: cytotoxicity | KKLEB CF airway cells viability, ATPlite luminescence, overnight; hits give low values; cells stimulated with P. aeruginosa culture filtrate | activity change (cytotoxicity), % at 5 µM | AID 602141 | actives 0.36% (n = 360,000);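 active = corrected activity change at or below -50% at 5 µM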
TWEAK Fn14 block: blocks TWEAK-Fn14 interaction in a reporter cell assay. TWEAK-stimulated Fn14 reporter cells, luciferase luminescence, 8 h. inhibition, % at 10 µM. actives 2% (n = 360,000). AID 1159606; in the data active = inhibition above about 50%
CF NFkB conf: confirmation of cystic fibrosis induced NF-kB inhibitors. shares compounds with CF NFkB inh. KKLEB CF airway cells, PAF-induced NF-kB-GFP fluorescence, overnight. inhibition, % at 5 µM. actives 64% (n = 1,300). AID 602472; in the data active = inhibition above about 40%;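 note: stimulus PAF is a Pseudomonas aeruginosa filtrate and not platelet activating factor; plate controls were DMSO wells with stimulus for no effect and unstimulated DMSO wells for full effect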
An asterisk follows results filed as active; x = no result shown.

SMILES	CF NFkB inh	HIF-2a inh	TROY NFkB inh	Peg3 promoter	KKLEB tox	TWEAK Fn14 block	CF NFkB conf
COCCn1c(=NC(=O)c2sc3ccccc3c2Cl)sc2cc(S(N)(=O)=O)ccc21	55.1*	18.2	4.8	9.8	-45.8	-7.6	23.8
O=C(CCN1C(=O)/C(=C\c2ccccc2)SC1=S)Nc1ccc(C(=O)O)cc1	18.2	19.2	-0.4	11.7	0.5	13.7	x
COc1ccc(-c2ccccc2[C@H]2[C@@H]3C=CC[C@@H](C)[C@@H]3C(=O)N2Cc2ccccc2)cc1	60.4*	6.2	7.5	33.3	-26.2	-5.2	50.2*
COc1ccc(NC(=O)c2cc(-c3cc(F)ccc3OC)n[nH]2)c(C)c1	-3.3	-53.0	-13.6	-29.3	7.0	-8.6	x
O=[N+]([O-])c1cccc(NC(=S)Nc2nc(-c3ccccc3Cl)cs2)c1	50.4*	-109.4	39.6	-35.4	-16.8	56.0*	67.2*
Cc1cccc(N=c2oc3cc(O)ccc3cc2C(N)=O)c1	67.8*	-116.0	10.0	-178.8	-15.0	10.1	71.8*
COc1ccc(NC(=O)Nc2cccc3c2O[C@H](CN(C)Cc2ccc(-c4ccccc4)cc2)[C@@H](C)CN([C@H](C)CO)C3=O)cc1	58.8*	-11.0	-22.7	93.9*	-32.5	-14.6	-9.4
CS(=O)(=O)c1ccc(C(=O)OCc2nnc(-c3ccccc3)o2)cc1[N+](=O)[O-]	76.3*	21.2	65.9*	109.0*	-27.5	66.4*	35.8
CC(C)=CCc1c(O)cc(O)c2c1OC(c1ccc(O)cc1)CC2=O (stereo not drawn)	52.6*	13.8	30.6	24.7	-12.4	34.6	71.8*
O=C(/C=C/c1cccs1)Nc1cccc(NC(=O)/C=C/c2cccs2)n1	58.1*	-227.0	26.2	26.6	-22.0	72.8*	63.7*
CCN(c1ccccc1)S(=O)(=O)c1ccc(C(=O)Nc2ccncc2)cc1	2.5	17.2	14.0	29.2	-8.6	16.3	x
Cc1cccn2c(=O)c3cc(S(=O)(=O)c4ccc(F)cc4)c(=N)n(Cc4ccco4)c3nc12	75.5*	8.7	5.8	31.3	9.7	55.9*	5.4
C=Cc1ccc(CC2(C)C(=O)Nc3ccc(-c4cccnc4)cc32)cc1 (stereo not drawn)	74.4*	20.2	47.8	31.6	-25.2	81.0*	86.7*
O=C(O)c1ccccc1C(=O)Nc1ccccc1	-5.7	1.3	0.8	5.8	14.4	2.7	x
Cc1c(CCOC(=O)C23CC4CC(CC(C)(C4)C2)C3)sc[n+]1Cc1ccccc1	20.2	0.8	15.4	3.1	-14.4	-9.0	x
O=C(NCC(c1ccc(F)cc1)N1CCOCC1)c1ccc([N+](=O)[O-])o1 (stereo not drawn)	64.2*	8.9	8.5	17.7	-0.9	-9.0	25.6
Cc1noc(/C=C/Nc2ccc(F)cc2F)c1[N+](=O)[O-]	4.0	-251.9	-15.4	-260.2	6.6	-5.9	x
NC(c1csc(NC(=O)Nc2cccc(Cl)c2)n1)c1ccccc1Cl (stereo not drawn)	91.1*	-42.8	41.9	99.5*	-15.6	63.3*	76.8*
COc1ccc(OC)c(-c2nnc3n2N=C(c2ccc(OC)c(OC4CCCC4)c2)CS3)c1	66.5*	25.4	46.5	13.3	-20.8	13.0	71.0*
CC(C)C(=O)Nc1nnc(SCC(=O)NC2CCCC2)s1	-1.3	1.5	10.9	30.0	-18.7	-4.5	x
Cc1c(C(=O)OCC(C)C)[nH]c2c1C(=O)CC(c1ccco1)C2 (stereo not drawn)	50.8*	-60.9	-2.1	-41.1	-24.0	19.1	52.6*
CCC[C@H](CN[C@@H](CNC)[C@H](C)O)NCCc1ccc(OC)cc1	-7.4	7.6	-1.2	-2.8	0.7	-12.6	x
COc1ccc(/C=C/C(=O)c2cc(F)ccc2OC(=O)c2ccccc2OC)cc1OC	70.6*	75.7*	54.9*	52.2*	-22.8	76.6*	42.5*
NC(=O)CC(NC(=O)Cc1cccc2ccccc12)c1ccc(N2CCC(Br)CC2)c([N+](=O)[O-])c1 (stereo not drawn)	-16.6	4.4	8.2	16.6	9.7	-29.1	x
COc1ccccc1-n1cnc2c(c1=O)c1nc3ccccc3nc1n2-c1ccc(C)c(C)c1	-16.6	0.3	-1.8	15.1	-0.4	0.7	x
COCc1cc(S(=O)c2ccc(Cl)cc2)nc(C)n1 (stereo not drawn)	87.2*	28.6	-2.2	33.6	0.0	63.8*	82.8*

Screening results (PubChem BioAssay)
